Screens: PubChem BioAssay, several laboratories
RecA intein inh: blocks M. tuberculosis RecA intein splicing; P9WHJ3; cell-free RecA intein splicing, fluorescence; inhibition, % (concentration not given with the values); actives 0.75% (n = 290,000); in the data active = inhibition above about 30%; inconclusive = no clear call, values can overlap the other calls;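 note: 0% = vehicle wells and 100% = reference inhibitor control wells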
Rv3671c protease: Rv3671c (M. tuberculosis) protease inhibition. P9WHR9. actives 0.048% (n = 320,000). inhibition, % at 5.96 µM. AID 2606; in the data active = inhibition above about 38%;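 note: extracellular domain of Rv3671c used as enzyme; 0% = enzyme with DMSO and 100% = no enzyme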
Target sequence (P9WHR9 whole entry, looked up, the tested form may be a part): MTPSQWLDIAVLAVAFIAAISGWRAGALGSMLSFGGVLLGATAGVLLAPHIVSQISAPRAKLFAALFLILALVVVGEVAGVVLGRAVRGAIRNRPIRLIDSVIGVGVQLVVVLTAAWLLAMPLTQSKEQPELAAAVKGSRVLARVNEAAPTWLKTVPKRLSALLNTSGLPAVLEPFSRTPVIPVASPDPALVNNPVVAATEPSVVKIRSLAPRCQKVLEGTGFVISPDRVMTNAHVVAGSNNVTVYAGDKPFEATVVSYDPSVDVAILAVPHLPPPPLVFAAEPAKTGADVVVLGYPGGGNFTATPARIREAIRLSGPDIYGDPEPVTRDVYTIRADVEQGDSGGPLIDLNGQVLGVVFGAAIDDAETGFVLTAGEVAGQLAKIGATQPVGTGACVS
Mtb betalactam: beta-lactam sensitization of Mtb H37Rv; actives 0.27% (n = 330,000); AID 434955; M. tuberculosis H37Rv growth with meropenem, percent inhibition; inhibition, % at 25 µM; call rule not given here;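 note: growth measured after seven days incubation then overnight dye step; 0% = bacteria only wells and 100% = bacteria with antibiotic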
UGM FP inh: inhibitors of M. tuberculosis UDP-galactopyranose mutase; inhibition, % at 10 µM; purified UGM, fluorescence polarization probe displacement; P9WIQ1; actives 0.06% (n = 320,000); in the data active = inhibition above about 10%, passing the limit was not always enough; inconclusive = no clear call, values can overlap the other calls
GDH-TPI counter: GDH-TPI coupled enzyme inhibition counter-screen; actives 1.2% (n = 360,000); inhibition, % at 4.8 µM; AID 588335; GDH-TPI coupled enzyme counterscreen, NADH absorbance; in the data active = inhibition above about 30%;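 note: 0% = DMSO wells and 100% = wells lacking the enzyme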
Mtb FBA inh: Mtb fructose-bisphosphate aldolase inhibition; inhibition, % at 1 µM; AID 588726; purified M. tuberculosis FBA, fluorescence read-out; actives 2.3% (n = 360,000); P9WQA3; in the data active = inhibition above about 27%;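 note: 0% = vehicle and 100% = reference inhibitor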
Target sequence (P9WQA3 whole entry, looked up): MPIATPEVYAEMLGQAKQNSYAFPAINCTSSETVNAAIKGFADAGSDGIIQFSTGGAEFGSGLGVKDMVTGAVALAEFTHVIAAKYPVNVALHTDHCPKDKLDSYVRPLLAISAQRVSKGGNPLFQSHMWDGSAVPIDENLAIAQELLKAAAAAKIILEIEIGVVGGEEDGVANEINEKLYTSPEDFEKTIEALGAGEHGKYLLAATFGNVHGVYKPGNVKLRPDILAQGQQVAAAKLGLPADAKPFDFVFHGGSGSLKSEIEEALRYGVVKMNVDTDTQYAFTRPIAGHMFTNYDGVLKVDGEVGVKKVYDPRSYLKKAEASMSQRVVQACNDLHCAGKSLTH
* marks the source's active call; other numbers are inactive results; i = inactive; ? = inconclusive; . = no result shown; + = active, no number. Shown are actives, neighbours in structure and some others; about 4% of the full set was active somewhere.

SMILES | RecA intein inh | Rv3671c protease | Mtb betalactam | UGM FP inh | GDH-TPI counter | Mtb FBA inh
Cc1ccc(C(=O)N/N=C/C=C/c2ccccc2)o1 | 1.2 | 0.2 | 2.1 | -1.2 | 52.0* | 6.0
Cc1nc2ccccc2c(=O)n1-c1cccc([N+](=O)[O-])c1 | -1.5 | 3.6 | 1.6 | 3.2 | -2.8 | -0.8
Cc1ccc(NC(=O)COC(=O)C2CC(=O)N(Cc3ccccc3)C2)cc1F (stereo not given) | -5.8 | 0.8 | 0.2 | 0.0 | -5.4 | 1.9
O=C(Nc1cccc(C(=O)O)c1)/C(=C/c1cccc([N+](=O)[O-])c1)NC(=O)c1cccc(Br)c1 | 1.4 | 0.5 | -7.1 | -3.9 | -4.1 | 6.5
O=C(CN1C(=O)S/C(=C\c2cccs2)C1=O)Nc1ccc(O)c(C(=O)O)c1 | 1.4 | -2.1 | -0.7 | 4.6 | 37.8* | -0.4
O=C(COc1ccc(C(=O)c2ccccc2)cc1)Nc1cccnc1 | . | -4.7 | 92.8 | 0.2 | -14.6 | -2.8
CCCC1=[N+](CC(=O)c2ccccc2)CCn2c(C)ccc21 | . | 7.1 | 3.8 | -1.2 | 35.2* | -3.7
Cc1c(Cc2ccccc2)c(=O)oc2c(C)c(OCC(=O)NCc3ccccn3)ccc12 | -2.5 | -7.3 | -0.8 | -0.5 | 2.2 | 4.8
COc1ccc(/C=N/NC(=O)c2ccc3ccccc3c2)cc1OS(=O)(=O)c1ccc(NC(C)=O)cc1 | -0.3 | -267.0 | 16.2 | 0.2 | 35.8* | 1.0
Cc1cc(=O)oc2cc(O)ccc12 | -27.6 | 1.7 | -13.7 | 0.2 | 14.6 | +
CCN1CCN(c2ncnc3sc(C)c(-c4ccccc4)c23)CC1 | 0.1 | -3.4 | -1.9 | -0.6 | 1.1 | -1.4
COc1ccc(-c2nc(CS(=O)(=O)CC(=O)NCCCN3CCN(C)CC3)c(C)o2)cc1 | -1.0 | -7.0 | -3.5 | 1.4 | -9.8 | 2.5
Cc1cc(C)c(C(O)c2ncc(-c3ccccc3F)[nH]2)c(C)c1 (stereo not given) | . | . | . | . | 11.5 | 2.9
COc1cccc(OCc2cc(C(=O)N3CCNC(=O)C3Cc3ccccc3)no2)c1 (stereo not given) | 1.3 | 9.6 | 5.0 | 1.5 | -1.7 | 0.6
CCC(C(=O)NCCCN1CCN(C)CC1)n1nc(C)n2c(cc3occc32)c1=O (stereo not given) | 1.4 | 3.9 | -3.8 | -1.4 | 11.1 | 0.8
CC(O)Cc1nsc(NC(=O)c2ccc(Br)o2)n1 (stereo not given) | 0.1 | -0.1 | -5.2 | -1.1 | 42.0* | -0.9
CC1(C)CC(=O)C=C(c2ccc(COC(=O)C3CC3)cc2)C1=O | . | . | . | . | 5.2 | -3.2
COc1ccccc1/C=N/NC(=O)c1cc2c(OC)c(OC)ccc2[nH]1 | -4.4 | . | 4.6 | -1.6 | 34.3* | -1.9
CC[n+]1c(/C=C(/C)SC)sc2ccccc21 | 7.9 | -14.4 | 11.4 | 0.1 | 38.3* | 2.2
CN(C(=O)COC(=O)C1COc2ccccc2O1)c1c(N)n(Cc2ccccc2)c(=O)[nH]c1=O (stereo not given) | 0.2 | 5.0 | -1.4 | -1.4 | 5.3 | 0.1
COc1ccc(Nc2ncc3c(n2)CC(c2ccccc2)CC3=O)cc1 (stereo not given) | -0.9 | -7.3 | 9.8 | -2.4 | 30.9* | -0.3
O=C(NCCC1=CCCCC1)c1coc(=O)c(Br)c1 | -1.8 | -7.5 | -0.4 | 1.7 | 39.0* | 14.3
COc1ccc(C(=O)Nc2ccccc2)cc1NC(=O)c1ccc([N+](=O)[O-])cc1 | . | -7.1 | 5.2 | -2.3 | -10.3 | 3.1
NC(COCc1ccccc1)c1csc(NC(=O)Nc2cccc(Cl)c2)n1 (stereo not given) | . | . | . | . | 3.1 | 0.1
COc1ccc(C(O)c2ncc(-c3ccccc3OC)[nH]2)cc1F (stereo not given) | . | . | . | . | 3.1 | -2.7
SMILES | RecA intein inh | Rv3671c protease | Mtb betalactam | UGM FP inh | GDH-TPI counter | Mtb FBA inh
Cc1nonc1NC(=O)CSc1nnc(-c2ccoc2C)n1-c1cccc(Cl)c1 | 3.7 | -4.4 | -0.6 | -5.0 | -3.4 | 1.6
COc1cccc(C(=O)Nc2nnc(S(=O)(=O)Nc3cccc(C)c3)s2)c1 | -2.7 | -16.4 | 3.8 | 5.4 | 36.5* | 6.2
Cc1cc(NCC2CCCO2)n2c(nc3ccccc32)c1C#N (stereo not given) | -131.9 | 0.9 | -17.2 | -3.4 | 7.5 | +
Cc1onc(-c2ccccc2)c1C(=O)N/N=C/C=C/c1ccccc1 | 1.0 | 8.9 | -3.3 | -1.3 | 23.0 | 4.7
COCCNc1cc(C)nc2c3c(C)cc(C)nc3nn12 | -327.5 | -0.8 | -15.6 | 3.1 | 4.5 | +
CCc1ccc(N2CC(C(=O)N3CCN(c4ccccn4)CC3)CC2=O)cc1 (stereo not given) | 8.8 | 1.1 | -10.7 | -0.1 | 2.4 | 13.3
COc1ccc(C2CC(=O)C=C3c4ccc(OC)cc4CCC32)cc1 (stereo not given) | . | . | . | . | 25.7 | 4.3
COc1ccc(C=O)cc1CSc1ccccn1 | -0.9 | -5.3 | -8.6 | 0.3 | -5.7 | -2.2
S=C(NCc1ccccc1)N/N=C/c1cccs1 | 4.7 | -3.9 | 96.7 | 3.0 | 34.3* | 16.6
Cc1ccccc1OCC(=O)Nc1ccc2c(c1)n(C)c(=O)n2C | -2.0 | 8.1 | 2.6 | 0.3 | -0.6 | 0.4
O=C(O)c1cccc2c1C(=O)c1cc([N+](=O)[O-])ccc1-2 | . | . | . | . | 0.0 | 0.7
Cc1nn(-c2ccccc2)c(Cl)c1C1C(C#N)=C(N)Oc2n[nH]c(C)c21 (stereo not given) | 62.4* | 2.7 | 35.9 | 1.2 | 6.3 | -1.3
COC(CN(C(=O)CCl)C(C(=O)NC1CCCCC1)c1ccc(C)cc1)OC (stereo not given) | 31.6* | -5.2 | -4.5 | 0.1 | 0.7 | 0.7
Cc1cccn2cc(-c3c[nH]c4ccccc34)nc12 | -1.1 | 8.6 | 10.5 | -0.1 | 4.4 | 194.9*
COc1cccc2[nH]c3c(N4CCC(C(N)=O)CC4)ncnc3c12 | -5.7 | 2.3 | 4.8 | 0.1 | 24.9 | 182.7*
CC(=O)N1CCN(C(=O)CCC(=O)O)CC1 | -0.6 | 10.1 | -4.6 | -4.6 | 6.2 | 0.9
C#CCn1c(=NC(=O)CN2C(=O)CCC2=O)sc2cccc(OC)c21 | -1.8 | 5.4 | -5.6 | 0.1 | 2.0 | 13.5
COc1ccc(OC)c(/C=N/NC(=O)c2cc3c(OC)cc(OC)cc3[nH]2)c1 | -0.2 | 27.1 | 2.0 | 2.2 | 22.5 | 10.9
Cc1cccn2c(=O)c3cc(C(=O)NCc4ccc(F)cc4)c(=N)n(CC4CCCO4)c3nc12 (stereo not given) | i | -9.6 | 6.7 | -0.4 | 0.4 | +
COc1ccc(/C=C/C(=O)Nc2cccnc2Cl)cc1 | -0.3 | 9.1 | -5.2 | 1.7 | 31.2* | 1.3
CCCOC(=O)c1ccc(-c2ccc(C=O)o2)cc1 | 0.4 | -14.6 | -8.3 | . | 36.2* | 5.5
CC(=O)c1sc(Nc2cccc3ccccc23)nc1C | 2.1 | -0.7 | 15.0 | -1.2 | 26.5 | 1.2
O=c1[nH]cccc1-c1nc2ccccc2n1Cc1cccc(F)c1 | -0.7 | -1.6 | -2.5 | -0.8 | 8.2 | 161.6*
Cc1cc(C(=O)N/N=C/C=C/c2ccccc2)n[nH]1 | 0.3 | 2.9 | -0.5 | 1.4 | 61.4* | -0.9
O=C(O)c1ccc(/C=N/NC(=O)c2cc3c(ccc4ccccc43)o2)cc1 | -5.6 | -5.2 | 11.0 | 0.7 | 57.3* | -1.8
Cc1ccc(S(=O)(=O)N2CCN(C(=O)COC(=O)CSc3ccccc3)CC2)c(C)c1 | 1.1 | -0.1 | 2.2 | 0.9 | -2.9 | -1.8
